Source: PubChem BioAssay
A selection follows.
aSyn UTR act: Activators via SNCA 5'UTR binding, MLPCN. alpha-synuclein 5'UTR reporter, activators screen. activity score, % (tested at 7.5 µM), hits read low. 300,000 compounds, 7.1% hits. AID 1814; in the data active means activity score below about -60%
Active calls of the source: *.

SMILES	aSyn UTR act
O=C(/C=C/Nc1cccc(O)c1)c1ccccc1	-180*
COc1ccc(N/N=C(/C)c2cnnc(-c3ccccc3)n2)cc1	-70*
O=C(NCC1CCCO1)c1cc2c(s1)CCC2 (stereo not given)	-122*
O=C(Nc1ccc2oc(-c3ccccc3)nc2c1)c1cccs1	-295*
O=C(/C=C/c1ccc2ccccc2n1)c1cc(Cl)ccc1O	-69*
COc1cc2c(C#N)c(N3CCc4ccccc4C3)nc(N)c2c(N)n1	-88*
CC(C)(C)Nc1nc(Cl)nc(Nc2ccccc2)n1	-136*
CC(C)(C)c1ccc(Cn2c(=N)n(CC(O)c3ccco3)c3ccccc32)cc1 (stereo not given)	101
O=C(Nc1ccccc1)Nc1ccc2snnc2c1	-147*
CCOc1ccc(C(=O)COC(=O)c2c(-c3ccccc3)noc2C)cc1	-63*
CC(C)(C)c1cc(NC(=O)C2CCCO2)no1 (stereo not given)	-104*
COc1cccc(OCc2cc(C(=O)N3CCN(c4ccccc4OC)CC3)no2)c1	-139*
COc1ccccc1C(=O)Nc1ccccc1SC(=O)c1ccccc1OC	-112*
Cc1cc(C)c2nc3sc(C(=O)N4CCOCC4)c(N)c3cc2c1	88
COc1ccc(OC)c(Nc2c3c(nc4ccccc24)CCC3)c1	106
COc1ccccc1CCC(=O)Nc1nc2ccccc2[nH]1	-223*
Cc1ccc(NC(=O)CSc2nccn2Cc2ccco2)cc1	-85*
O=C(NNC1=Nc2ccccc2SC1)c1ccc(Cl)cc1	96
O=C(Nc1ncc(Cc2cccc(Cl)c2)s1)c1cccs1	-192*
O=C(N/N=C/c1ccc2ccccc2c1)c1ccc(COc2ccc3c(c2)CCC3)o1	-72*
O=C(CSc1ncn(-c2ccccc2)n1)c1cccs1	-177*
Nc1ccccc1SC1CC(=O)N(c2ccc3c(c2)OCCO3)C1=O (stereo not given)	-78*
O=C(CSc1ccc2ccccc2n1)c1ccccc1	-125*
CC1CCCC(C)N1C(=O)c1cc(-c2cccs2)on1 (stereo not given)	-137*
NC(=O)c1c(NC(=O)c2ccc([N+](=O)[O-])o2)sc2c1CCCC2	95
SMILES	aSyn UTR act
O=C(CC1CCCCC1)Nc1nc2ccccc2s1	-130*
CC(C)c1ccc2oc(-c3ccc(NC(=O)c4ncn[nH]4)cc3)nc2c1	-80*
O=[N+]([O-])c1ccc2cn(-c3ccccc3)nc2c1	-200*
Cc1cc2nc(-c3ccc(SCC(=O)Nc4ccc(S(=O)(=O)N5CCCC5)cc4)nc3)[nH]c2cc1C	-147*
CCOc1ccc(CC(=O)Nc2ccc(-c3ccc4nnc(C)n4n3)cc2)cc1	-87*
CC(Oc1c(Cl)cccc1Cl)C1=NCCN1 (stereo not given)	-80*
Cc1cc(/C=C(\C#N)C(=O)Nc2ccccc2F)c(C)[nH]1	-129*
COc1cccc2cc(-c3cn4ccc(C)cc4n3)c(=O)oc12	-88*
O=C(Cc1ccc(Cl)cc1)c1ccc(O)cc1	-151*
CCOC(=O)c1cnc2c(-c3ccc(Cl)cc3)cnn2c1C	-98*
CC(C)c1ccc(NC(=O)c2sccc2-n2cccc2)cc1	-146*
Cc1cccc(-n2ncc3c(NCc4ccccc4)ncnc32)c1	-140*
CCn1ccnc1CNC(=O)c1ccc2oc(CCCc3ccccc3)nc2c1	-75*
CSc1ccc(-c2sc(Nc3ccccc3)n[n+]2-c2ccccc2)cc1	-98*
O=C(NCc1cccnc1)/C(=C/c1ccc(-c2ccc(Cl)cc2)o1)S(=O)(=O)c1ccccc1	-79*
O=C(Nc1ccc2oc(-c3cccc4ccccc34)nc2c1)c1ncn[nH]1	-184*
c1ccc2c(c1)nnn2-c1ncnc2sccc12	-147*
Cc1ccc(NC(=O)/C(C#N)=C/c2cccs2)c(C)c1	-169*
COc1cc(/C=N/NC(=O)c2cc(-c3ccccc3)sc2N)cc(OC)c1OC	-70*
COc1ccc(NC(=O)c2cc3ccccc3o2)cc1	-152*
O=C(c1ccc(S(=O)(=O)Cc2cc(F)ccc2F)c([N+](=O)[O-])c1)N1CCCCC1	-102*
O=C(NC1CCCCCC1)c1cc2c(=O)n3ccccc3nc2s1	-85*
CC(=C\c1ccccc1)/C=C1/SC(=S)N(CCCC(=O)O)C1=O	67
O=C(COc1ccccc1)Nc1nc2c(s1)CCCC2	-88*
COc1ccc(Nc2oc(-c3ccccc3)nc2C#N)cc1	-112*
SMILES	aSyn UTR act
Nc1nc(NCCOCCO)nc(NC2CCCCC2)c1[N+](=O)[O-]	68
CCn1c(C(=O)OC)cc2c1ccn2-c1ccc(F)cc1	-157*
CCOc1ncccc1C(=O)Nc1ccc2nc(C)sc2c1	-75*
Fc1ccc(OCc2nc(-c3ccc(Br)o3)no2)c(F)c1	-77*
COc1ccc(N2C(=O)c3ccccc3NC2c2ccc(OC)c(Cn3cc([N+](=O)[O-])cn3)c2)cc1 (stereo not given)	-87*
Cc1nc(NC(=O)c2ccc(Br)s2)sc1C(=O)N(C)C	-122*
CCC(C)c1ccc(NC(=O)C/C(C)=N/NC(=O)c2cnccn2)cc1 (stereo not given)	-63*
COc1cc2ccccc2cc1C(=O)Nc1ccc(Cc2ccncc2)cc1	-129*
CCCNC(=O)c1ccc(-c2nc3ccccc3s2)s1	79
CCOC(=O)N1CCN(C(=O)c2cc(COc3cccc(C(F)(F)F)c3)on2)CC1	-92*
CN(C)c1cccc(C(=O)NCC(c2ccco2)N(C)C)c1 (stereo not given)	-75*
Cc1ccc(C(C)C)c(OCC(=O)Nc2ccc3c(c2)nc(CCN2CCCCC2)n3C)c1	110
Cc1ccc(C(=O)Nc2sc3c(c2C#N)CCCCC3)cc1C	-191*
Cc1ccsc1/C=N/N=C/c1sccc1C	-181*
O=C(Nc1nnc(C23CC4CC(CC(C4)C2)C3)s1)c1ccco1	-89*
Cc1cn(CCC(=O)Nc2ccccc2N2CCOCC2)c2ccccc12	-106*
CC(C)(C)SCCNC(=O)Nc1ccccc1	-87*
Cc1ccccc1OCC(=O)Nc1cccc(N(C)S(C)(=O)=O)c1	-62*
Cc1ccc(S(=O)(=O)N/N=c2\oc3ccccc3cc2C(=O)Nc2cccc(C)c2)cc1	-85*
COc1ccc(OCc2cc(C(=O)N(C)Cc3cnccn3)no2)c(Cl)c1	-71*
C=CCOC(=O)c1[nH]c2c(c1C)C(=O)CC(c1ccco1)C2 (stereo not given)	69
O=C(Nc1ccc2c(c1)OCCO2)c1cccc(Cl)c1Cl	-140*
CCOC(=O)N/N=C/c1cc(C)n(-c2ccccc2)c1C	-75*
COc1ccc(NC(=O)NC2CCCCC2C)cc1 (stereo not given)	-81*
O=C1C=C(N2CCCCCC2)C(=O)N1c1ccc(Cl)cc1	-171*
SMILES	aSyn UTR act
CCOc1ccc2nc(N3CCCC(C(=O)NCC4CCCO4)C3)sc2c1 (stereo not given)	-145*
C/C(=N\NC(=S)Nc1ccc(F)cc1)c1ccc2c(c1)OCCO2	-80*
O=C(O)C1CC=CCC1C(=O)Nc1ccc2c(c1)OCCO2 (stereo not given)	-73*
COc1cccc(-c2cc(C(=O)N3C(C)CCCC3C)no2)c1 (stereo not given)	-147*
O=C(/C=C/Nc1ccc(F)cc1)c1ccc(Oc2ncccn2)cc1	-115*
CCN(CC)c1ccc(/C=N/N2CCOCC2)c(O)c1	-157*
Cn1cccc1C(=O)C(=O)Nc1ccccc1	-112*
Cc1c(/N=C(\[O-])Nc2ccc(Br)cc2)sn[n+]1C	89
Fc1ccccc1CSc1nnc(-c2cccs2)o1	-128*
CC(C)(C)CC(=O)Nc1ccc(-c2cn3cccnc3n2)cc1	-80*
CCC(C)c1ccc(NC(=O)N2CCOCC2)cc1 (stereo not given)	-102*
CC(=O)c1cccc(N/C=C\C(=O)c2ccc(C)cc2)c1	-159*
Nc1nc(Nc2ccccc2)sc1C(=O)c1ccccc1	-121*
CN(C)CCCNC(=S)NCC(c1ccc(Cl)cc1Cl)c1c[nH]c2ccccc12 (stereo not given)	111
CCC(=O)Nc1ccc(Cl)c(NC(=S)NC(=O)c2cc3ccccc3o2)c1	-95*
COc1ccc(C(=O)CC(=O)c2ccc(F)cc2)cc1	-165*
COc1cccc(/C=C2\CCc3ccccc3C2=O)c1	-97*
